Assay results from PubChem BioAssay AID1117319 (Southern Research Institute, 2015).
Several values for one entry are separate records, joined by “and”; a condition that tells them apart may be missing. Identical values can stand only once. Screen size: about 260,000 compounds; about 1,500 (0.58%) were called active. Inconclusive results (about 5%) are left out.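 The calls were made as follows: active = inhibition above a set limit at one or more doses, reproduced on every date tested; inconclusive = results disagree between test dates, or hit never tested in dose response; inactive = the rest.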 Not all results are given here. Entries with a potency or affinity are not part of this list.

Molecular target: Virion infectivity factor (Human immunodeficiency virus type 1 group M subtype B (isolate BH10)) + Virion infectivity factor (Human immunodeficiency virus type 1 group M subtype B (isolate BRU/LAI)) + Virion infectivity factor (Human immunodeficiency virus type 1 group M subtype B (isolate PCV12)) + Virion infectivity factor (Human immunodeficiency virus type 1 group M subtype B (isolate HXB2)) + DNA dC->dU-editing enzyme APOBEC-3G (Homo sapiens) (UniProt P69720+P69721+P69722+P69723+Q9HC16)
Assay: inhibitors of Vif binding to APOBEC3G peptide, primary screen, biochemical, TR-FRET, GST-Vif 1-94, biotin-A3G peptide, dose response retest (AID 1117319);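 also: Vif residues 1-94 fused to GST binding biotinylated APOBEC3G peptide 110-148; 0% = full assay without inhibitor and 100% = GST in place of GST-Vif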
Settings: hits give high values

inhibition, inactive:
CCOc1ccc(CCNC(=O)C2CCN(S(=O)(=O)N3CCC(C)CC3)CC2)cc1OCC -6.54%
CCOc1ccc(CCNC(=O)C2CC=CCC2C(=O)OC(C)C)cc1OCC (configuration not stated) 0.89%
CCOC(=O)c1[nH]c2cc(OC)c(OC)cc2c1NC(=O)CN1CCN(c2ccc(OC)cc2)C(C)C1 (configuration not stated) 23%
Cc1cc(C(=O)N/N=C/c2ccc(-c3cccc(Cl)c3)o2)n[nH]1 -2.03%
Cc1ccc(-c2cc(N)n(-c3ccc(C)cc3)n2)cc1 -11.3%
Cc1ccc(-c2cc(N)n(-c3ccccc3)n2)cc1 -2.7%
CCOC(=O)c1ccc(N2C(=O)C3CC=C(C)CC3C2=O)cc1 (configuration not stated) 24.6%
Cc1ncc(CO)c(/C=N/NC(=O)c2cc(Br)ccc2O)c1O 11%
O=C(N/N=C\c1cccnc1)c1ccccc1O -5.54%
O=C(N/N=C/c1cccnc1)c1ccccc1 -11.7%
COc1ccc(C(=O)N/N=C/c2c(CO)cnc(C)c2O)cc1 8.42%
Cc1ccc(NC2=NCCCCC2)cc1 0.64%
CCN(CC)C(=O)[C@H]1C[C@H](CC(=O)NC(C)(C)C)C(=O)N2CCc3c([nH]c4ccc(Cl)cc34)[C@]12C -8.68%
CNC(=O)CN(C1CCCCC1)S(=O)(=O)c1ccc(F)cc1 -2.39%
Cn1cccc1Cc1nnc(SCC(=O)NCc2ccco2)n1CCc1ccccc1 1.07%
Cn1cccc1/C=C1\CC(C(C)(C)C)C/C(=C\c2cccn2C)C1=O (configuration not stated) 1.11%
CC1C/C(=C/c2cccn2C)C(=O)/C(=C/c2cccn2C)C1 (configuration not stated) 32.9%
O=C1/C(=C/c2ccccc2)SC(=S)N1N1C(=O)C2CC2C1=O (configuration not stated) -1.11%
CC(C)Cc1nnc(NC(=O)c2cccc(S(=O)(=O)N3CCN(C)CC3)c2)s1 3.22%
O=C(/C=C/c1ccccc1[N+](=O)[O-])OCC(=O)c1ccccc1 -4.21%
Cc1ccc(C(=O)CSc2nc3cccnc3n2C)cc1 6.72%
O=C(COc1cc(Cl)c(Cl)cc1Cl)NCCN1CCOCC1 8.15%
Cc1nnc(NC(=O)CCC(=O)NCc2ccco2)s1 6.21%
NC(=O)COC(=O)c1ccc(-c2ccccc2)cc1 -9.63%
NC(=O)COC(=O)c1ccc(C(=O)C(=O)c2ccccc2)cc1 4.49%
O=C(CSC(=S)N1CCOCC1)Nc1ncc2c(n1)CCCC2=O 1.41%
O=C(NCC(O)c1ccccc1)c1cccs1 (configuration not stated) -7.1%
Cc1sc(NC(=O)c2ccco2)c(CN2CCN(c3ccccn3)CC2)c1C 17.2%
NC(=O)N/N=C/c1ccc(-c2ccc([N+](=O)[O-])cc2)o1 0.97%
O=C(O)c1cc(-c2ccc(/C=N/Nc3ccc([N+](=O)[O-])cn3)o2)ccc1Cl 5.44%
O=C(CCNC(=O)c1ccc([N+](=O)[O-])cc1)Nc1cc(Cl)ccc1N1CCOCC1 -3.46%
CCCCC(=O)NC(=S)Nc1cc(C(=O)O)ccc1OC 6.07%
CC(=O)NC(=S)Nc1cc(C(=O)O)ccc1Cl -3.72%
CCCCC(c1nnnn1CCOC)N1CCN(C(=O)c2ccco2)CC1 (configuration not stated) 32.8% and -5.2%
Cc1ccc(CN(C)C(=O)CN2C(=O)NC3(CCCc4ccccc43)C2=O)c(C)c1 (configuration not stated) -3.76%
CN(C)C(=O)CSc1nnc(Cc2ccccc2)n1Cc1ccco1 7.45%
O=C(Nc1cccc(-c2nnn(CC(=O)N3CCc4ccccc4C3)n2)c1)C1CCC1 -4.46%
CC(C)CC(=O)Nc1ccccc1-c1nnn(CC(=O)N2CCc3ccccc3C2)n1 10.6%
CC(=O)NCCOc1cccc2ccccc12 4.94%
CC(=O)NN1C(=O)/C(=C\c2ccc(C)cc2)SC1=S -1.41%
CC(=O)NN1C(=O)/C(=C\c2ccc(Cl)cc2)SC1=S 7.42%
CC(=O)NN1C(=O)/C(=C/c2ccc(C(C)C)cc2)SC1=S -3.47%
CC(=O)NN1C(=O)/C(=C\c2ccccc2)SC1=S 1.87%
O=C(c1nc(-c2ccccc2)n(-c2ccccc2)n1)N1CCCCCC1 2.5%
O=C(NNC(=O)c1cc(Cl)ccc1O)c1cccc(S(=O)(=O)N2CCOCC2)c1 4.69%
COc1cccc(C(=O)NCc2ccc(N3CCN(C(=O)OC(C)(C)C)CC3)cc2)c1 4.61%
CCN(CC)c1ccc(C(=O)Nn2cnc3ccccc3c2=O)cc1 -13%
Cc1cc(-c2csc(N)n2)c(C)n1Cc1ccco1 20.6%
CCNc1nc(-c2cc(C)n(Cc3ccco3)c2C)cs1 8.76%
Cc1ccccc1NS(=O)(=O)c1cc(C(=O)NCCSC2CCCCC2)ccc1C 4.25%
CCCCCCCCn1c2c(c(=N)c3ccccc31)CCC2 1.93%
Cc1cc(C)c2c(=O)[nH]c(=O)n(Cc3ccccc3)c2n1 11.8%
O=C1NC(=S)S/C1=C\c1cccc([N+](=O)[O-])c1 0.14%
O=C1CN(/N=C/c2ccc([N+](=O)[O-])o2)C(=O)N1 6.04%
CCC1(C)Cc2ccccc2-c2nc(NCCCO)n(-c3ccccc3)c(=O)c21 (configuration not stated) -4.2%
CC(C)COC(=O)Nc1nnc(SCCOc2ccccc2)s1 -6.77%
O=C(c1cc2c(s1)-c1ccccc1OC2)N1CCN(c2ccccn2)CC1 -16.4%
CCOc1cc(C(=O)OCC(=O)Nc2cc(C)on2)cc(OCC)c1OCC -2.84%
Clc1ccc(OCc2nn3c(-c4ccco4)nnc3s2)cc1 2%
Clc1ccc(OCc2nn3c(-c4ccccc4)nnc3s2)c(Cl)c1 -0.95%
COc1ccc(CN(C)C2CCCCC2)c(C)c1C -2.5%
COc1ccccc1NC(=O)CSc1nnc(CC(=O)Nc2ccccc2C)n1C -12.1%
CCOc1cccc(N2C(=O)CC(N3CCN(c4nc5ccccc5s4)CC3)C2=O)c1 (configuration not stated) -1.33%
O=C(N/N=C/c1ccc(O)c([N+](=O)[O-])c1)c1ccncc1 -22.5%
Clc1cccc(/C=N\Nc2nccs2)c1 -1.1%
COc1ccc(C(=O)NCc2ccncc2)cc1OC 24.8%
O=C(O)c1cc(N=Nc2c(O)[nH]c3ccc([N+](=O)[O-])cc23)ccc1Cl 10%
Cc1onc(-c2c(Cl)cccc2Cl)c1NC(=O)NNc1c(Cl)cncc1Cl -3.28%
CCOC=C1SC(=S)N(c2ccccc2OC)C1=O -1.46%
COc1ccccc1NC(=S)N1CCCCCC1 -0.41%
CCc1ccc(CCC(=O)Nc2ccc(S(N)(=O)=O)cc2)o1 68.2%
CC(=O)Nc1ccc(NC(=O)CCc2ccc(C)o2)cc1 3.07%
O=C(COC(=O)COc1cccc(Br)c1)NCc1ccc2c(c1)OCO2 -4.12%
CCOc1ncccc1C(=O)OCC(=O)c1c(N)n(C)c(=O)n(C)c1=O -0.62%
CCN(CC(=O)Nc1c(F)cccc1F)C(=O)c1c(-c2ccccc2Cl)noc1C 10.1%
C=CCn1c(COc2ccc(Cl)cc2)nnc1SCc1ccc(C#N)cc1 -5.86%
Cc1[nH]c2ccccc2c1-c1nc2ccccc2[nH]1 24.1%
CCc1c(C)[nH]c2ccccc2c1=O 22.4%
CCOc1ccc(CCNC(=O)CS(=O)Cc2nc(-c3ccc(C)cc3)oc2C)cc1 (configuration not stated) 5.23%
COc1ccc(N2CCN(Cc3cc(=O)oc4cc(C)c(Cl)c(C)c34)CC2)cc1 4.75%
O=C(NCCc1ccccc1)C1CCN(S(=O)(=O)c2cccc3nonc23)CC1 -0.8%
O=C(NCCN1CCN(c2ccccc2)CC1)C1CCN(S(=O)(=O)c2cccc3nsnc23)CC1 -4.91%
Cc1cc(=O)[nH]c(SCCCOc2ccccc2Cl)n1 -1.03%
CCSc1n[nH]c2nc3c(c(=O)n12)C1(CCCCC1)Cc1ccccc1-3 -15.1%
CCN(CC)C(=O)CSc1nnc(-c2ccccn2)n1-c1ccccc1OC -5.38%
Oc1c(Br)cc(Cl)cc1C=Nc1ccc(N2CCOCC2)cc1 29.3%
O=[N+]([O-])c1cc(Cc2ccccc2)cc(C=Nc2ccc(N3CCOCC3)cc2)c1O 23.6%
COc1cccc(C(=O)Nc2ccc(NC(=O)c3ccco3)c(Cl)c2)c1 -3.2%
Cc1ccc(-c2cc(C(F)(F)F)n3nc(C(=O)Nc4ccon4)cc3n2)cc1C 10.8%
COc1ccc(/C=N/NC(=O)Cn2ccnc2C)cc1OC -2.05%
Cc1nccn1CC(=O)N/N=C/c1cccc(O)c1 2.96%
CNC(=O)C(=O)N/N=C/c1ccc(Br)cc1 17.2%
COc1ccc(NC(=O)COc2ccccc2Cl)cc1S(=O)(=O)N1CCCCC1 11.7%
O=C(CNS(=O)(=O)c1ccccc1Br)OCC(=O)N1CCc2ccccc21 4.27%
Cc1onc(-c2c(F)cccc2Cl)c1C(=O)N1CCOC12CCCCC2 -10.5%
Nc1ccc(S(=O)(=O)c2ccc(N)cc2)cc1 -4.69%
Nc1ccc(S(=O)(=O)c2cccc(N)c2)cc1 0.36%
